Bioassay records (PubChem BioAssay)
In the library only some 2.1% were active in any assay of this set; here they are far more common.
APP 5UTR inh – APP translation inhibition; SH-SY5Y APP 5'UTR-luciferase reporter, luminescence; inhibition, % at 2 µM; hit rate 0.82% among 190,000;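 active means inhibition above a set limit, derived from the sample mean plus 3 SD, cut at about 45% in these data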
KLF5 inh – inhibitors of KLF5 expression. DLD-1 KLF5 promoter-luciferase reporter, luminescence. inhibition, % at 5 µM. hit rate 0.23% among 290,000;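 active means inhibition above a per-plate limit of that plate's mean compound inhibition plus 3 SD, cut at about 60% in these data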;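 further: 0% = DMSO wells and 100% = LY294002 at 200 µM; higher means less KLF5 promoter-driven luciferase light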
Ba/F3 V617F tox – loss of viability in JAK2V617F-driven Ba/F3 cells. inhibition, % at 5.6 µM. hit rate 1.1% among 220,000. Ba/F3 EpoR-JAK2V617F viability, ATP luminescence. AID 1446;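 active means inhibition above the campaign mean plus 3 SD over all tested compounds, cut at about 24% in these data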;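 further: cytokine-independent growth of Ba/F3 cells driven by EpoR plus mutant JAK2; 0% = DMSO-treated cells and 100% = JAK inhibitor I control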
BaF3 tox – counter-screen for JAK2V617F inhibitors: parental Ba/F3 viability inhibitors. CellTiter-Glo ATP luminescence. inhibition, % at 5.6 µM. hit rate 1.1% among 220,000. AID 1486;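 active means inhibition above a per-campaign cutoff, the mean inhibition of all tested compounds plus 3 SD, cut at about 27% in these data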;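 further: 0% = DMSO wells and 100% = JAK Inhibitor I control wells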
aSyn UTR inh – MLPCN primary screen, SNCA 5' untranslated region; alpha-synuclein 5'UTR reporter, inhibitor activity; inhibition, % (tested at 7.5 µM); hit rate 0.82% among 300,000; AID 1813; in the data active means inhibition above about 60%;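 further: H4 neuroglioblastoma cells stably carrying SNCA 5'UTR luciferase fusion; 0% = DMSO wells and 100% = positive control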
IEC-6 cytotox – IEC-6 cytotoxicity, counter-screen for KLF5 inhibitors; inhibition, % at 5 µM; luminescence viability; hit rate 0.78% among 290,000;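 further: 0% = plate median of test compound wells and 100% = cytotoxic reference compound wells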
IEC-6 cytotox cf – IEC-6 cytotoxicity, confirmation assay | IEC-6 rat intestinal epithelial viability, luminescence | inhibition, % at 5 µM | shares compounds with IEC-6 cytotox | hit rate 63% among 1,900;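 further: 0% = vehicle and 100% = reference cytotoxic drug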
* marks the source's active call; other numbers are inactive results; i = inactive; ? = inconclusive; nt = not tested or not shown. Unless noted, no stated cut-off is given here; in the data, active means inhibition above about 22%; inactive means the rest.

SMILES	APP 5UTR inh	KLF5 inh	Ba/F3 V617F tox	BaF3 tox	aSyn UTR inh	IEC-6 cytotox	IEC-6 cytotox cf
CCCC/C(C)=N/NC(=O)CN(c1ccc(Br)cc1)S(=O)(=O)c1ccccc1	4.3	9.8	-1.8	8.3	-7.2	2.6	nt
O=C(Nc1ccc(S(=O)(=O)N2CCOCC2)cc1)c1cc(-c2cc(Cl)ccc2O)n[nH]1	nt	42.4	76.6*	59.5*	33.8	36.0*	4.8
Cc1cc2nnc(SCC(=O)NCc3cccs3)n2c2ccccc12	3.7	42.3	31.0*	39.8*	-27.3	33.9*	24.3*
CCOC(=O)CSC1=C(C#N)C(c2ccc(C)s2)CC(=O)N1 (stereo unspecified)	91.4*	52.7	81.1*	77.5*	40.6	74.9*	52.5*
O=[N+]([O-])c1cc(C(F)(F)F)cc([N+](=O)[O-])c1NCCN1CCNCC1	nt	-0.8	nt	nt	-28.2	-3.3	nt
C/C(=N\NC(=O)c1ccccn1)c1ccc(Cl)cc1	nt	-125.8	-2.9	1.5	-45.0	3.2	nt
N#CC1=C(N)Oc2ccc3ccccc3c2C1c1cccnc1 (stereo unspecified)	54.5*	46.6	53.2*	34.1*	?	55.0*	48.3*
CNC(=O)COC(=O)[C@@H](Nc1ccc(S(=O)(=O)N2CCOCC2)cc1[N+](=O)[O-])C(C)C	14.9	-27.1	2.2	4.2	-2.5	0.5	nt
O=C(NCCc1ccco1)C(=O)NCC1OCCCN1S(=O)(=O)c1ccccc1 (stereo unspecified)	nt	-28.5	nt	nt	4.9	-7.5	nt
COc1ccc(C(=O)N/N=C/C(Br)=C/c2ccccc2)cc1	24.0	-44.0	0.6	6.8	-57.9	-1.8	nt
CN1CCC(NCCC(c2ccc(F)cc2)c2ccc(Cl)cc2)CC1 (stereo unspecified)	nt	-29.5	nt	nt	22.1	49.3*	100.1*
O=C1CC(C(=O)N2CCc3ccccc32)CN1c1ccc(F)cc1 (stereo unspecified)	nt	-7.6	nt	nt	12.6	-6.2	nt
CCn1cc(S(=O)(=O)Nc2cc(F)ccc2C)cn1	-5.3	-5.3	-1.1	5.2	16.8	3.2	nt
Cc1ccc([N+](=O)[O-])cc1NC(=S)NC(=O)c1c(Cl)cnn1C	nt	-23.8	nt	nt	5.8	-0.3	nt
Nc1sc(-c2ccccc2)cc1-c1n[nH]c(=S)n1C1CCCCC1	nt	40.4	89.2*	56.7*	33.0	54.3*	48.1*
O=C(NCC(=O)N1CCN(c2ccccn2)CC1)c1ccc(Br)o1	nt	-12.0	nt	nt	-6.3	6.9	nt
Cc1c(O)ccc2c(CN(C)Cc3ccccc3)cc(=O)oc12	nt	-39.1	-1.6	2.4	15.7	58.0*	15.2
COc1cccc(CNc2ncc(C(=O)Nc3cc(OC)c(OC)c(OC)c3)c(C)n2)c1	nt	22.4	nt	nt	-22.3	29.8*	11.5
Cc1cccc(-n2c(SCC(=O)Nc3ncc(Cl)cc3Cl)nc3ccccc32)c1	16.7	28.2	2.3	7.2	?	66.6*	46.9*
O=C(Nc1nc(-c2ccccn2)cs1)C1CCCC1	-23.8	-60.2	-5.2	0.4	-96.8	25.1*	-0.6
CCCNS(=O)(=O)c1cccc(C(=O)OCc2cc(=O)oc3cc(OC)ccc23)c1	nt	42.6	nt	nt	-96.6	62.5*	16.2
CSCCC(=O)Nc1nc(-c2ccccn2)cs1	7.4	19.8	0.0	4.8	nt	1.7	nt
CC(C)(C)N1CC23C=CC(C[C@@H]2C1=O)O3 (stereo partly specified)	nt	nt	nt	nt	-2.0	nt	nt
O=C(NCCc1ccccc1)C1(S(=O)(=O)c2ccc(Cl)cc2)CC1	nt	-2.9	nt	nt	-11.9	-0.6	nt
Cc1c(CC(=O)O)c(=O)oc2cc(OCc3ccc(Cl)cc3)ccc12	nt	-16.7	nt	nt	-7.5	5.4	nt
SMILES	APP 5UTR inh	KLF5 inh	Ba/F3 V617F tox	BaF3 tox	aSyn UTR inh	IEC-6 cytotox	IEC-6 cytotox cf
O=C(NC1CCSc2ccccc21)c1c(F)cccc1Cl (stereo unspecified)	nt	-14.0	nt	nt	10.6	5.1	nt
Cn1c2ccccc2c2cc(C(=O)NNC(=O)CCl)sc21	-7.1	12.2	22.4	0.6	-7.1	26.6*	16.5
CC(C)(C)C(=O)/C(=C/c1ccc(Cl)cc1)n1cncn1	nt	19.3	nt	nt	-173.2	29.1*	19.4
CCOc1ccc2nc(NC3=NCN(CC4CCCO4)CN3)nc(C)c2c1 (stereo unspecified)	5.5	-4.3	3.3	10.9	nt	-1.1	nt
Cc1ccccc1NS(=O)(=O)c1ccc(N2CCCC2=O)cc1	74.4*	55.0	84.7*	72.2*	48.7	54.8*	43.9*
CCC(C)c1ccc(NC(=O)Nc2cnccn2)cc1 (stereo unspecified)	nt	27.2	nt	nt	-188.1	78.8*	55.2*
COc1ccc(/C=C/c2nnc(NC(=O)CSc3ccc(Cl)cc3)s2)cc1	-34.5	-12.7	-2.9	3.9	-22.5	0.4	nt
C/C(=N/NC(=O)CN(c1ccccc1)S(=O)(=O)c1ccccc1)c1ccccc1O	nt	22.2	nt	nt	-7.3	45.6*	38.0*
COc1cc(C(=O)Nc2ccc(C)cc2)c2ccccc2n1	nt	61.6	nt	nt	81.5*	84.3*	64.8*
CCSc1nnc(NC(=O)c2nc(S(=O)(=O)Cc3ccc(F)cc3)ncc2Cl)s1	nt	-6.5	nt	nt	10.3	-5.6	nt
Cc1ccccc1-c1ocnc1C(=O)Nc1ccccc1NC(=O)c1ccccn1	nt	-5.0	nt	nt	-3.2	22.8*	8.0
CCN(c1ccccc1)S(=O)(=O)c1ccc(Cl)c(NC(=O)COC(=O)c2cc(O)c3ccccc3c2O)c1	nt	8.5	-2.8	-2.6	12.7	31.6*	6.7
CCCCNC(=O)c1sc2nc(C)cc(COC)c2c1-n1cccc1	-8.5	-12.5	-0.2	5.2	-12.9	-2.7	nt
COc1ccc(-n2c(=O)c3ccccc3n(Cc3ccccc3F)c2=O)cc1OC	5.9	-11.4	1.8	6.9	4.1	-3.2	nt
COc1cc(/C=N/Nc2snc(SC)c2C#N)ccc1O	82.9*	20.1	73.3*	61.5*	-49.1	45.1*	44.9*
O=C(Oc1ccccc1-c1nnco1)c1ccc(Cl)cc1	-4.6	-8.8	4.3	4.9	13.0	33.3*	-6.4
CC1c2cc3c(cc2CCN1C(=O)c1ccc(Br)cc1)OCCCO3 (stereo unspecified)	nt	6.8	nt	nt	29.6	39.4*	37.0*
Cc1nc(C)c(-c2csc(Nc3ccc(N)cc3)n2)s1	nt	4.3	nt	nt	-41.6	3.9	nt
CCN(Cc1ccccc1)S(=O)(=O)c1ccc(C(=O)Nc2nnc(C)o2)cc1	nt	42.2	nt	nt	24.2	17.0	nt
O=[N+]([O-])c1cc(C=Nc2cccc3c(O)cccc23)ccc1Cl	nt	-13.2	nt	nt	37.6	33.3*	-4.2
NNC(=O)c1cc2sccc2s1	nt	22.1	80.5*	77.8*	-79.5	63.3*	6.1
O=C(c1cccc(OCc2ccccc2)c1)N1CCOCC1	15.0	-10.9	-0.3	8.4	-4.6	-2.4	nt
CCOc1ccc(-n2c(-c3ccc(Br)cc3)c[n+]3c2CCCCC3)cc1	0.8	21.5	96.0*	79.2*	-7.2	28.8*	21.1
COc1ccc(C(=O)N2CCc3cc4c(cc3C2C)OCCCO4)cc1 (stereo unspecified)	nt	10.8	nt	nt	15.1	13.1	nt
O=C(NCC(c1cccs1)N1CCOCC1)C1CCN(S(=O)(=O)c2ccccc2C(F)(F)F)CC1 (stereo unspecified)	nt	-37.2	nt	nt	8.3	-6.6	nt
O=C(CSCc1ccc([N+](=O)[O-])cc1)N/N=C/c1cccnc1	-16.6	-15.3	-2.8	1.5	6.1	4.3	nt
O=C(Nc1ccc2oc(-c3ccncc3)nc2c1)c1ccc([N+](=O)[O-])o1	nt	-17.2	nt	nt	-118.3	94.9*	17.0
COCCNC(=O)C(C(=O)c1ccc(F)cc1)n1cc(C)ccc1=O (stereo unspecified)	-14.6	-16.0	0.2	3.9	-6.2	1.4	nt
Cc1ccccc1N1C(=O)C2C3C=CC(CC3)C2C1=O (stereo unspecified)	nt	0.7	nt	nt	2.3	0.2	nt
